# Out of some 390,000 compounds screened, about 4,700 (1.2%) were called active. Another 4% or so got no clear call; they are omitted. Many of the other results were omitted from the sample, so actives are more common in it than they were. Unmarked numbers belong to inactive results. Calls come from the whole dose curve; as a rule, active = well fitted inhibition curve with a large enough effect; inconclusive = small, poorly fitted or top-dose-only effect, or another doubt; inactive = no such curve, though single readings can be large or run the other way.
# Target: DNA polymerase eta (Homo sapiens) (UniProt Q9Y253)
# Sequence (Q9Y253 whole entry, looked up): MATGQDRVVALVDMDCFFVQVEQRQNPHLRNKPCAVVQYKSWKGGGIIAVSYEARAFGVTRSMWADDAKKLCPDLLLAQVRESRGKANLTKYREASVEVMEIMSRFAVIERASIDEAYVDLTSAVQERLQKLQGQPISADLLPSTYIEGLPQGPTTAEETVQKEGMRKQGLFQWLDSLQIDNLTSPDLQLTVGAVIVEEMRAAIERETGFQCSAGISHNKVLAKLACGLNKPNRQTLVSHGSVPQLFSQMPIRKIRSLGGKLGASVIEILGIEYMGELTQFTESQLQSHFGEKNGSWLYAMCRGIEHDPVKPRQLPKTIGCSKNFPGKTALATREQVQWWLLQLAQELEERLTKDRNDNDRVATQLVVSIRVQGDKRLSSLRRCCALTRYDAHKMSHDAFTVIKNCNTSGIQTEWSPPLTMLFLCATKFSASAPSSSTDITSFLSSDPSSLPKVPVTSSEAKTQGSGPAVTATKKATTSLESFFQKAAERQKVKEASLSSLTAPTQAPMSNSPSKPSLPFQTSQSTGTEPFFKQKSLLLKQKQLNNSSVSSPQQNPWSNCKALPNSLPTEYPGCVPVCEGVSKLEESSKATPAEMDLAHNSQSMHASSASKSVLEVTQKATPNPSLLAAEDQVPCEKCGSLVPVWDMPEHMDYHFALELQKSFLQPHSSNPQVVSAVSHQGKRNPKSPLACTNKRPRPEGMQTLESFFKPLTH
# Experiment: qHTS for Inhibitors of Polymerase Eta
# Details: recombinant Pol eta, fluorescent DNA replication assay; series mostly up to 114 µM; activity change, negative = inhibition: at the top concentration
# Method in brief: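 Pol eta at 10 nM preincubated with compounds 15 min at room temperature; reaction started with fluorescent substrate (50 nM final) and read kinetically at 0 and 10 min.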
# % is set by controls: 0 for no effect and ±100 for the full control effect; potency is the fitted concentration of half-maximal effect.
SMILES,Potency,"activity change, negative = inhibition"
O=C1C(Cl)=C(Oc2ccccc2)C(=O)c2ccccc21,7.94 µM (active),–
Cc1ccc(NC(=O)c2cc(-c3ccc(C)o3)nc3ccccc23)nc1,22.4 µM (active),–
COc1ccc(CNC(=O)c2ccc3c(c2)nc2n3CCOC2)c(OC)c1,inactive,–
CCN(CC(=O)NCc1cccs1)C(=O)c1cccc(S(=O)(=O)Nc2ccccc2OC)c1,–,-25.1%
CCCCCn1c(CCCNC(=O)c2ccccc2OC)nc2ccccc21,–,-9.44%
CCCCCCc1cc2cc(-c3nnc(-c4ccccc4)o3)c(=O)oc2cc1O,39.8 µM (active),–
COc1cc(Nc2nc(-c3ccc(OC)c(OC)c3)nc3ccccc23)cc(OC)c1,–,2.81%
CCOC(=O)c1c(C)[nH]c(CCC(=O)NCCCN2CCN(c3cc(C)ccc3C)CC2)c1C,–,-20.8%
COc1ccc(CNC(=O)CCC(=O)Nc2nnc(C(C)C)s2)cc1,–,-6.93%
Cc1cc(N2C(=O)c3ccc(C(=O)NCc4ccccc4)cc3C2=O)no1,–,3.56%
CCOc1ccc(NC(=O)CCC(=O)N2CC(C)Oc3ccc(C)cc32)cc1 (stereo not given),–,-2.33%
Cc1ccc(CNC(=O)CSC2=Nc3ccccc3C3=NC(C)C(=O)N23)cc1 (stereo not given),–,-3.8%
CC(=O)c1ccccc1OCc1ccc(C(=O)c2ccccc2)cc1,–,-17.2%
Cc1cc(/C=N/Nc2ccc([N+](=O)[O-])cn2)c(C)n1-c1cccc(C(=O)O)c1,22.4 µM (active),–
Cc1ccc(-c2nnc(SCC(=O)NCc3ccccc3)nc2-c2ccc(C)cc2)cc1,–,-9.01%
COc1ccc(Cl)cc1-n1c(CCC(=O)O)ccc1-c1ccc(C)cc1,–,-0.718%
Cc1ccccc1NC(=O)c1cc2c([nH]c1=O)CC(C)(C)CC2=O,–,-4.53%
Cc1cc(-c2n[nH]c(=S)n2/N=C/C(Br)=C/c2ccccc2)n[nH]1,14.1 µM (active),–
CCCCn1cc(S(=O)(=O)c2ccc(OCC)cc2)c(=O)c2cc(OC)c(OC)cc21,–,-18.6%
CCOC(=O)c1c(NC(=O)CSc2nnc(CN3CCOCC3)n2C)sc2c1CCCC2,–,-21.9%
CC1=C(c2ccc(C)cc2)S(=O)(=O)NC1=NCCCN1CCN(c2cc(C)ccc2C)CC1,–,-7.86%
CCCCN(C)S(=O)(=O)c1ccc(C(=O)Nc2sc3c(c2C(N)=O)CC(C)(C)NC3(C)C)cc1,–,5.33%
COc1ccc(OC)c(NC(=O)c2ccc3c(c2)C(=O)N(c2ccc(OC(C)=O)cc2)C3=O)c1,–,-19%
Cc1cc2nc(-c3ccc(NC(=O)c4cc5ccccc5o4)cc3)oc2cc1C,–,-5.19%

SMILES,Potency,"activity change, negative = inhibition"
Cc1ccccc1NC(=O)Cn1c(=O)n(CC2CCC(C(=O)NCCc3ccccc3)CC2)c(=O)c2ccccc21 (stereo not given),–,-0.383%
COc1ccccc1CNCc1ccc(C(=O)O)s1,–,-19.3%
O=C(O)CCC(=O)N(Cc1cccs1)Cc1cccs1,20 µM (active),–
CCCCn1c(=N)c(S(=O)(=O)c2ccccc2)cc2c(=O)n3cccc(C)c3nc21,–,-22.5%
CC(=O)Nc1ccc(NC(=O)C2CCCN(S(=O)(=O)c3ccc4c(c3)CCCC(=O)N4)C2)cc1 (stereo not given),–,-15.3%
O=C(COC(=O)c1ccc(Br)o1)NC12CC3CC(CC(C3)C1)C2,–,-19.7%
CCCCNC(=O)c1cc(-c2ccc(Cl)c(Cl)c2)on1,–,-6.17%
O=C(O)CN1c2cccc3cccc(c23)S1(=O)=O,28.2 µM (active),–
COc1ccc(C2(Nc3cccc(F)c3)C(=O)c3ccccc3C2=O)cc1,–,-17.8%
COc1ccc(N2CCN(Cc3nc4c(c(=O)[nH]c(=O)n4C)n3Cc3ccc(Cl)cc3)CC2)cc1,–,-7.52%
O=C(O)c1cccc2c1C(=O)N(C1CCCCC1)C2,31.6 µM (active),–
Cc1ccc(-n2c(=O)c3cccnc3n2CC(=O)NCc2ccc(F)cc2)cc1C,–,-22.2%
Cc1ccc(C(=O)N/N=C/c2sc(=O)n(Cc3cccc(C(=O)O)c3)c2Cl)cc1,–,-4.43%
Cc1cccc(-c2nc(SCc3ccc(Br)cc3)n3[nH]c(=O)cc3n2)c1,–,-7.93%
COC(=O)c1c(NC(=O)c2ccc(Cl)c(Cl)c2)sc2c1CCCC2,–,-18.5%
CCCN1CN=C(NS(=O)(=O)c2ccc(NC(C)=O)cc2)NC1,–,-13.5%
O=S(=O)(NCCS(=O)(=O)N1CCN(c2ccccc2)CC1)c1ccc(Cl)cc1,–,19.5%
CCN(CC)CCCC(C)Nc1ccnc2cc(Cl)ccc12 (stereo not given),–,-3.31% [at 57.1 µM]
O=C(CCc1nc(CN2CCN(S(=O)(=O)c3ccc(F)cc3)CC2)no1)N1CCCCC1,–,-11.5%
CCOC(=O)c1ccc(-c2ccc(/C=C(\C#N)C(=O)Nc3ccc(C)cc3)o2)cc1,–,-6.58%
O=c1[nH]n2c(=O)c3c([nH]c2c1N=Nc1ccccc1)CCC3,31.6 µM (active),–
CN1CCN(C(=O)Cn2c(C(F)(F)F)nc3ccccc32)CC1,–,-6.13%
Cc1ccc2nc(COc3ccc(NC(=O)COc4ccccc4F)cc3)cc(=O)n2c1,–,-15.3%
Cc1cc(=O)[nH]c(SCc2ccc(Cl)cc2)n1,–,-11.7%

SMILES,Potency,"activity change, negative = inhibition"
COC(=O)c1sc(-c2ccc(C(C)(C)C)cc2)cc1NC(=O)/C=C/C(=O)O,79.4 µM (active),–
Cc1ccc(-c2cc(N)n(Cc3cccc(Cl)c3)n2)cc1,–,-15.5%
O=C(NCCc1ccccc1)c1cnc2sc(N3CCCC3)nn2c1=O,–,-9.25%
Cc1ccccc1NC(=O)Cn1cc(C(=O)c2cccs2)c2ccccc21,–,-17.3%
COc1ccc(OC)c(CCNC(=O)CCCn2c(=O)c3cccn3c3cccnc32)c1,–,-8.68%
O=C(CSc1nc(=O)[nH]c2c1CCCC2)Nc1cc(C(F)(F)F)ccc1Cl,–,-12.9%
COc1ccc(N2CCN(C3CCCCC3NS(=O)(=O)c3ccccc3)CC2)cc1 (stereo not given),–,-26.2%
COc1ccc(S(=O)(=O)N2CCN(CC(=O)N3CCOCC3)CC2)cc1OC,–,-2.56%
Cc1nnc(SCC(=O)NCc2cccs2)[nH]c1=O,–,-2.58%
CC1CCN(c2ccc(C(=O)NCc3ccc4c(c3)OCO4)cc2[N+](=O)[O-])CC1,–,-26.9%
O=C(Nc1nnc(S(=O)(=O)N2CCCc3ccccc32)s1)c1cccc(F)c1,50.1 µM (active),–
CCN(CC)CCCC(C)n1c2nc(=O)[nH]c(=O)c-2nc2cc(Cl)ccc21 (stereo not given),31.6 µM (active),–
COc1ccc(CCNC(=O)c2cn(C)c3ccc(S(=O)(=O)N(C)C4CCCCC4)cc3c2=O)cc1OC,–,-13.2%
Cc1nc2ccc(S(=O)(=O)N(CC(=O)Nc3ccc(F)cc3)Cc3ccccc3)cc2s1,–,-16.1%
CCCN(C(=O)Cn1ncc2c([nH]c3ccc(C)cc32)c1=O)c1ccccc1C,–,-17.1%
CC(C)CC(=O)NCC(c1ccc2c(c1)OCO2)N1CCN(c2ccc(F)cc2)CC1 (stereo not given),–,-22.4%
CCOc1ccccc1Nc1nnc(SCc2ccc(C(=O)OC)o2)s1,–,-21%
Cc1nc2nc(SCC(=O)NC3CCC(C)CC3)nn2c(C)c1Cc1ccccc1Cl (stereo not given),–,11.3%
COCOc1cc(O)c(C(=O)/C=C/c2ccc(OCOC)c(OCOC)c2)c(OCOC)c1,–,-24.5%
COc1ccc(OC)c(NC(=O)C2CCN(S(=O)(=O)c3ccc(C)cc3)CC2)c1,–,-15.4%
COc1ccccc1NC(=O)C(=O)c1cc(C)n(-c2ccccc2F)c1C,–,-19.1%
O=C1COc2c1ccc(O)c2O,22.4 µM (active),–
Cc1ccc(-n2ncc3c(NCCCn4ccnc4)ncnc32)cc1Cl,–,-18.1%
O=C(c1cc2c(s1)CCC2)N1CCN(c2ccccc2)CC1,10 µM (active),–

SMILES,Potency,"activity change, negative = inhibition"
Cc1ccc(F)cc1NC(=O)CCSc1nc(-c2ccco2)cc(C(F)(F)F)n1,–,-4.06%
CCOc1ccc(-c2cc3nc(C4CCN(C(=O)OC(C)(C)C)CC4)c(C(=O)Nc4ccc(C(=O)OC)cc4)cn3n2)cc1,–,-17.3%
CCc1ccc(CNCc2c(C(=O)O)n(Cc3ccc(F)cc3Cl)c3cc(OC)ccc23)cc1,–,-19.3%
Cc1ccc(Oc2c(C(F)(F)F)oc3c(CN4CCCCC4)c(O)ccc3c2=O)cc1,–,-5.48%
Cc1ccc(NC(=O)c2cc3cc(C)ccc3n2C)cc1,–,-10.6%
Cn1c(=O)c2c(nc(Oc3ccc(C#N)cc3)n2Cc2ccc(Cl)cc2Cl)n(C)c1=O,–,-8.3%
CCOC(=O)c1cc(OC(=O)c2ccccc2Cl)n(-c2ccccc2)n1,–,-22.5%
CCN(CC)c1ccc(NC(=O)Cn2nc3c(cc2=O)CCCC3)c(C)c1,–,-11.4%
Cc1cccc2c1-c1sc(C(=O)Nc3ccc(F)cc3F)cc1CO2,–,-2.34%
Cn1c(=O)c2c(-c3ccccc3Br)n(Cc3ccccc3)cc2n(C)c1=O,–,-13.1%
O=C(O)c1ccc(NS(=O)(=O)c2ccc3c(c2)C(=O)c2cc(S(=O)(=O)Nc4ccc(C(=O)O)cc4)ccc2-3)cc1,39.8 µM (active),–
CCOc1ccc(N(C)S(=O)(=O)c2cc(-c3cnc(C)o3)ccc2OC)cc1,–,-6.45%
NC1=CC(=O)C(=O)c2cccnc21,8.91 µM (active),–
Cc1cc(C(=O)N/N=C/c2ccc(O)c([N+](=O)[O-])c2)c(C)n1-c1ccc(F)cc1,8.91 µM (active),–
Cc1ccc(NC(=O)CN2C(=O)CC(C)Sc3ccccc32)c(C)c1 (stereo not given),–,-18.6%
CCOc1ccc(NC(=O)C/C(C)=N/NC(=O)Cc2cccs2)cc1,–,-8.22%
C=CC1=C(C(=O)O)N2C(=O)[C@@H](NC(=O)/C(=N\OCC(=O)O)c3csc(N)n3)[C@H]2SC1,7.08 µM (active),–
Cc1cc(C(=O)COc2ccccc2[N+](=O)[O-])c(C)n1-c1cccc(S(=O)(=O)N2CCOCC2)c1,–,-19%
COc1ccc(-c2nn3c(=O)cc(CN4CCN(C(=O)c5ccc(OC)c(OC)c5)CC4)nc3s2)cc1,–,-13.7%
O=C(NC1=CC(=O)c2ccccc2C1=O)c1ccccc1,89.1 µM (active),–
Cc1c(-c2cccc(NC(=O)C(C)(C)C)c2)nc2ncccn12,–,-1.75%
CC(=O)Nc1ccc2c3c(ccc([N+](=O)[O-])c13)CC2,–,-2.36%
COc1ccc(Cn2c(=O)c3oc4ccccc4c3n(CC(=O)Nc3ccc(F)cc3F)c2=O)cc1,–,-8.21%

# Reference: PubChem BioAssay AID588591 (National Center for Advancing Translational Sciences (NCATS), 2011)
